Test results taken from PubChem BioAssay AID1159580 (chemical genetic matrix, 2015).
Out of some 5,500 compounds screened, about 2,000 (36%) were called active. Roughly 18% stayed inconclusive and do not appear here. Rule as the data show it: active = normalized growth mostly below about 0.91 (no sharp cut-off); inconclusive = no clear call, values can overlap the other calls; inactive = mostly above about 0.92. The list shows a part of the results.

Test: chemical genetic growth profiling, strain panel (AID 1159580);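 also: tested at 20 µM; growth read once vehicle control cultures reached saturation at 30 °C; 1 = growth at the plate median or of vehicle wells; lower values mean less growth of the strain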
Conditions: growth OD
[1] = S. cerevisiae deletion strains, locus YAL013W, strain DEP1, hits give low values
[2] = S. cerevisiae deletion strains, locus YBR229C, strain ROT2, hits give low values
[3] = S. cerevisiae deletion strains, locus YDL101C, strain DUN1, hits give low values
[4] = S. cerevisiae deletion strains, locus YDR150W, strain NUM1, hits give low values
[5] = S. cerevisiae deletion strains, locus YEL061C, strain CIN8, hits give low values
[6] = S. cerevisiae deletion strains, locus YGR078C, strain PAC10, hits give low values
[7] = S. cerevisiae deletion strains, locus YGR229C, strain SMI1, hits give low values
[8] = S. cerevisiae deletion strains, locus YHR030C, strain SLT2, hits give low values
[9] = S. cerevisiae deletion strains, locus YHR087W, strain rtc3, hits give low values
[10] = S. cerevisiae deletion strains, locus YJL187C, strain SWE1, hits give low values
[11] = S. cerevisiae deletion strains, locus YJR043C, strain POL32, hits give low values
[12] = S. cerevisiae deletion strains, locus YJR075W, strain HOC1, hits give low values
[13] = S. cerevisiae deletion strains, locus YLR039C, strain RIC1, hits give low values
[14] = S. cerevisiae deletion strains, locus YLR058C, strain SHM2 (second series), hits give low values
[15] = S. cerevisiae deletion strains, locus YLR085C, strain ARP6, hits give low values
[16] = S. cerevisiae deletion strains, locus YLR262C, strain YPT6, hits give low values
[17] = S. cerevisiae deletion strains, locus YML094W, strain GIM5, hits give low values
[18] = S. cerevisiae deletion strains, locus YMR219W, strain ESC1, hits give low values
[19] = S. cerevisiae deletion strains, locus YMR263W, strain SAP30, hits give low values
[20] = S. cerevisiae deletion strains, locus YNL153C, strain GIM3, hits give low values
[21] = S. cerevisiae deletion strains, locus YNL298W, strain CLA4 (second series), hits give low values
[22] = S. cerevisiae deletion strains, locus YNL322C, strain KRE1, hits give low values
[23] = S. cerevisiae deletion strains, locus YNR030W, strain Alg12, hits give low values
[24] = S. cerevisiae deletion strains, locus YOL006C, strain TOP1, hits give low values
[25] = S. cerevisiae deletion strains, locus YPL055C, strain LGE1, hits give low values
[26] = S. cerevisiae deletion strains, locus YPL241C, strain CIN2, hits give low values
[27] = S. cerevisiae deletion strains, locus YPR135W, strain CTF4, hits give low values
[28] = S. cerevisiae strains, strain wild type, hits give low values

Measured: normalized growth

COCCCNC(=S)Nc1ccc(C)cc1C
inactive: [1] 0.985 | [2] 0.974 | [3] 0.968 | [4] 0.966 | [5] 1.01 | [6] 0.98 | [7] 0.986 | [8] 0.974 | [9] 1.04 | [10] 0.993 | [11] 0.977 | [12] 1 | [13] 0.975 | [14] 0.982 | [15] 0.921 | [16] 0.961 | [17] 1 | [18] 0.99 | [19] 0.999 | [20] 0.986 | [21] 0.97 | [22] 0.981 | [23] 1 | [24] 0.923 | [25] 1.01 | [26] 0.973 | [27] 0.917 | [28] 0.987

Cc1ccc(-n2cccc2)c(NC(=S)Nc2ccc(Br)cc2OC(F)(F)F)c1
active: [8] 0.558 | [13] 0.621 | [15] 0.658 | [16] 0.587 | [21] 0.757
inactive: [1] 0.978 | [2] 1 | [3] 1.02 | S. cerevisiae deletion strains, locus YDL134C, strain PPH21, hits give low values 1.01 | [4] 0.892 | [5] 0.988 | [6] 0.973 | [7] 1.03 | [9] 1.02 | [10] 0.987 | [11] 1.03 | [12] 0.972 | [14] 1.01 | [17] 0.904 | [18] 1.01 | [19] 0.964 | [20] 0.979 | [22] 1.01 | [23] 0.925 | [24] 0.796 | [25] 0.882 | [26] 0.92 | [27] 0.679 | [28] 0.998

Cc1ccc(NC(=S)NCCO)c(C)c1
inactive: [1] 1 | [2] 0.987 | [3] 1.01 | [4] 1 | [5] 0.99 | [6] 1.01 | [8] 1 | [9] 1.01 | [11] 0.997 | [12] 0.978 | [13] 1.01 | [14] 0.996 | [15] 1 | [16] 1 | [17] 1.01 | [18] 1 | [19] 1 | S. cerevisiae deletion strains, locus YNL128W, strain TEP1, hits give low values 1 | [20] 1 | [21] 1.02 | [22] 0.98 | [23] 0.986 | [24] 1.03 | [25] 1.01 | [26] 0.945 | [27] 1.03
